“And” between values parts separate entries of the source, which are not always exact repeats. Identical values can stand only once. Records with an inconclusive call do not appear. Some structures have more than one record in an assay (separate samples or runs), and their calls can disagree. The source made the active and inactive calls. Unless noted, calls follow the shape of the dose curve; as a rule, active = well fitted curve in the direction sought with a large enough effect in the repeat runs; inconclusive = weak or mixed curves; inactive = no such curve, though single readings can be large; an effect the other way counts as inactive or inconclusive.

Test [1] in a line: qHTS assay to identify small molecule antagonists of the constitutive androstane receptor (CAR) signaling pathway - cell viability counter screen (AID 1224837). Also: nearly all actives have a fitted effect of over 45% in size. An outline of the steps: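 Cells are seeded, rested 4 hr at 37 C/5% CO2, dosed with compound (15-point series) and 50 nM CITCO, incubated a further 23 hr, and then CellTiter-Fluor reagent is added before fluorescence is read. The line is HepG2 with stable hCAR and CYP2B6-2.2kb.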
A general note: In qHTS, concentration-response curves come from the screen itself.

Test [2] has as its target Nuclear receptor subfamily 1 group I member 3 (Homo sapiens) (UniProt Q14994). In words: qHTS assay to identify small molecule antagonists of the constitutive androstane receptor (CAR) signaling pathway (AID 1224838).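 Also: HepG2 cells stably expressing hCAR with CYP2B6 luciferase reporter stimulated by CITCO; nearly all actives have a fitted effect of over 40% in size.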 The essentials:
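Luminescence from a CYP2B6-2.2kb promoter reporter in hCAR-expressing HepG2 cells reflects CAR signaling. Cells received compounds at 15 concentrations and 50 nM CITCO (final), then incubated 24 h at 37 C/5% CO2.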

The target is the same in test [3]. Nature of the test: qHTS assay to identify small molecule agonists of the constitutive androstane receptor (CAR) signaling pathway (AID 1224839).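 Also: HepG2 cells stably carrying human CAR and a CYP2B6 luciferase reporter; nearly all actives have a fitted effect of over 15% in size.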 The essentials: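 Double-stable HepG2 cells (hCAR, CYP2B6-2.2kb) seeded 4 h before compound addition. Exposure 24 h with 0.75 uM PK11195 final. Luciferase detected by ONE-Glo.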
The nature of test [4]: qHTS assay to identify small molecule antagonists of the estrogen related receptor signaling pathway with the pleiotropic PPARgamma coactivator (PGC) from Tox21 10K library - cell viability counter screen (AID 1224840; active = well fitted cell-killing curve with a large enough effect in the repeat runs, not every such curve was filed as active; also: nearly all actives have a fitted effect of over 40% in size). The essentials: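 Cell viability is measured by CellTiter-Fluor fluorescence in PGC/ERR cells that receive compounds after a 6-hour attachment period and are then incubated 17.5 hours at 37 C.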

Test [5] can be described thus: qHTS assay to identify small molecule antagonists of the estrogen related receptor signaling pathway with the pleiotropic PPARgamma coactivator (PGC) from Tox21 10K library (AID 1224841; call rule not given here; also: actives are mostly falling curves and most rising ones were filed inactive; nearly all actives have a fitted effect of over 50% in size). An outline of the steps:
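Cells stably carrying the PGC/ERR reporter, seeded at 2,000 per well, received pin-transferred compounds 6 h post-plating. Exposure lasted 18 h at 37 C. Signal: One-Glo luminescence.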

The nature of test [6]: qHTS assay to identify small molecule agonists of the estrogen related receptor signaling pathway with the pleiotropic PPARgamma coactivator (PGC) from Tox21 10K library (AID 1224842). Also: nearly all actives have a fitted effect of over 15% in size. The essentials:
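PGC/ERR reporter cell line, 2,000 cells per well, incubated 6 h at 37 C before 23 nL compound in DMSO was added. After 18 h at 37 C, One-Glo luminescence read following 30 min at room temperature.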

Test [7] deals with Thyrotropin receptor (Homo sapiens) (UniProt P16473). Nature of the test: qHTS assay to identify small molecule agonists of the thyroid stimulating hormone receptor (TSHR) signaling pathway (AID 1224843; calls by dose curve; also: nearly all actives have a fitted effect of over 45% in size). The essentials:
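HEK293/TSHR, 800 cells/well; cpd 30 min RT; add cAMP-d2 + anti-cAMP-cryptate, 1 h RT; fluorescence read on plate reader. 15-pt titration, n=3.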

A short description of test [8]: qHTS assay to identify small molecule agonists of the hypoxia (HIF-1) signaling pathway - cell viability counter screen (AID 1224844; calls by dose curve; also: nearly all actives have a fitted effect of over 50% in size; also: potency is read from the fitted curve at half-maximal effect). The essentials: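 Viability counter screen: HRE-bla ME-180 cells plated 5 hrs before compound addition, treated 17 hrs at 37C and 5% CO2, then CellTiter-Glo added after the FRET reporter read; luminescence after 30 min.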
Test [9] in a line: qHTS assay to identify small molecule agonists of H2AX (AID 1224845; active = well fitted activation curve with a large enough effect in the signal ratio in the repeat runs, not every such curve was filed as active; the % refers to the signal ratio). The essentials:
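Wild-type CHO-K1 cells, plated overnight, exposed 3hr at 37C to 15 concentrations (0.76% DMSO final). Lysed, then HTRF anti-pH2AX (S139) cryptate and anti-H2AX-d2 antibodies, 24 hr room temperature; 665/620 nm emission read.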

Test [10] in a line: qHTS assay to identify small molecule agonists of the hypoxia (HIF-1) signaling pathway (AID 1224846; active = well fitted activation curve with a large enough effect in the signal ratio in the repeat runs, not every such curve was filed as active; the % refers to the signal ratio). The essentials:
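Agonist mode reporter screen. ME-180 cells stably expressing bla under HRE control received test compounds in DMSO for 17 hrs (37C, 5% CO2), and beta-lactamase activity was then detected with the CCF4-AM FRET substrate.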

Test [11] is described as follows: qHTS assay to identify small molecule agonists of H2AX - cell viability counter screen (AID 1224847; calls by dose curve; also: nearly all actives have a fitted effect of over 30% in size; also: potency is read from the fitted curve at half-maximal effect). An outline of the steps: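 Quantitative HTS viability measurement: CHO-K1 wild-type cells in serum (10% FBS) medium, short 3 hr drug exposure at 37C with 0.76% DMSO, CellTiter-Glo luminescent detection.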
Test [12] in a line: qHTS assay to identify small molecule antagonists of the estrogen related receptor (ERR) signaling pathway from Tox21 library (AID 1224848). Also: nearly all actives have a fitted effect of over 50% in size. An outline of the steps: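 Compounds dissolved in DMSO are pin-transferred onto ERR reporter cells (2,000 per well) that have settled for 6 h at 37 C. Plates then incubate 18 h at 37 C before ONE-Glo luciferase reagent and a luminescence read 30 min later.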

Test [13] in a line: qHTS assay to identify small molecule agonists of the estrogen related receptor (ERR) signaling pathway from Tox21 library (AID 1224849; calls by dose curve; also: nearly all actives have a fitted effect of over 15% in size). As to conditions: ERR reporter cell line, ONE-Glo luciferase, 18 h. The essentials:
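Quantitative HTS in agonist format: NTP ERR cell line, compounds transferred in DMSO after 6 h plating, 18 h incubation at 37 C, ONE-Glo luminescence endpoint.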

The nature of test [14]: qHTS RealTime-Glo MT Cell Viability Assay in HepG2 cells - 24 hour (AID 1224867). Also: nearly all actives have a fitted effect of over 50% in size. The essentials:
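Real-time, nonlytic viability: 600 HepG2 cells/well mixed with NanoLuc enzyme plus prosubstrate; 5 h settle, compound (DMSO) added by pintool; luminescence monitored over 40 h at 37 C.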

A short description of test [15]: qHTS RealTime-Glo MT Cell Viability Assay in HEK293 cells - 32 hour (AID 1224868). Also: nearly all actives have a fitted effect of over 50% in size. Also: potency is read from the fitted curve at half-maximal effect. An outline of the steps:
(§1)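 Cells + reagent dispensed (600 cells/well, HEK293) → 5 h at 37 C/5% CO2 → 23 nL compound in DMSO pinned → 40 h at 37 C → luminescence read at 0, 8, 16, 24, 32, 40 h.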

A short description of test [16]: qHTS RealTime-Glo MT Cell Viability Assay in HepG2 cells - 40 hour (AID 1224870). Also: nearly all actives have a fitted effect of over 50% in size. Also: potency is read from the fitted curve at half-maximal effect. An outline of the steps: (§2)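 HepG2 cells (600/well) mixed with RealTime-Glo MT reagent, settled 5 h at 37 C/5% CO2 before compound addition. Nonlytic NanoLuc luminescence from viable-cell prosubstrate reduction read repeatedly during 40 h treatment at 37 C.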
The nature of test [17]: A CellTox Green Cytotoxicity Assay to monitor cytotoxicity in HEK293 cells - 40 hour (AID 1224871). Also: nearly all actives have a fitted effect of over 45% in size. Also: potency is read from the fitted curve at half-maximal effect. An outline of the steps: (§3)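 Dead-cell fluorescence measured kinetically: asymmetric cyanine dye, HEK293, 600 cells/well, 5 h settle, 23 nL cpd/DMSO, 37 C, reads 0–40 h every 8 h.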
The nature of test [18]: qHTS RealTime-Glo MT Cell Viability Assay in HEK293 cells - 16 hour (AID 1224872). The essentials: as §1
Test [19] in a line: qHTS RealTime-Glo MT Cell Viability Assay in HepG2 cells - 8 hour (AID 1224873). Also: nearly all actives have a fitted effect of over 55% in size. An outline of the steps:
as §2

Test [20] is described as follows: A CellTox Green Cytotoxicity Assay to monitor cytotoxicity in HEK293 cells - 0 hour (AID 1224869). Also: nearly all actives have a fitted effect of over 50% in size. The essentials: as §3
% is scaled to controls: 0 for no effect and ±100 for the full control effect.

Nuclear receptor subfamily 1 group I member 3 (Homo sapiens), sequence (Q14994 whole entry, looked up): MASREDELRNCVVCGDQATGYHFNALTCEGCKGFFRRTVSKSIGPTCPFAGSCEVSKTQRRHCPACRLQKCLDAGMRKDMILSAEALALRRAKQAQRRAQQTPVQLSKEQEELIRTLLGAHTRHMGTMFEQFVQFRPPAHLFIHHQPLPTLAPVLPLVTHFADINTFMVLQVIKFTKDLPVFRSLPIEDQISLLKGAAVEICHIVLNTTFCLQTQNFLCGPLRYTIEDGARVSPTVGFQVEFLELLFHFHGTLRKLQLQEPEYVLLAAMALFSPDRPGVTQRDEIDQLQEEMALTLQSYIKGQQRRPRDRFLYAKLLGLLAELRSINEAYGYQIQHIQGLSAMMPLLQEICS
Thyrotropin receptor (Homo sapiens), sequence (P16473 whole entry, looked up): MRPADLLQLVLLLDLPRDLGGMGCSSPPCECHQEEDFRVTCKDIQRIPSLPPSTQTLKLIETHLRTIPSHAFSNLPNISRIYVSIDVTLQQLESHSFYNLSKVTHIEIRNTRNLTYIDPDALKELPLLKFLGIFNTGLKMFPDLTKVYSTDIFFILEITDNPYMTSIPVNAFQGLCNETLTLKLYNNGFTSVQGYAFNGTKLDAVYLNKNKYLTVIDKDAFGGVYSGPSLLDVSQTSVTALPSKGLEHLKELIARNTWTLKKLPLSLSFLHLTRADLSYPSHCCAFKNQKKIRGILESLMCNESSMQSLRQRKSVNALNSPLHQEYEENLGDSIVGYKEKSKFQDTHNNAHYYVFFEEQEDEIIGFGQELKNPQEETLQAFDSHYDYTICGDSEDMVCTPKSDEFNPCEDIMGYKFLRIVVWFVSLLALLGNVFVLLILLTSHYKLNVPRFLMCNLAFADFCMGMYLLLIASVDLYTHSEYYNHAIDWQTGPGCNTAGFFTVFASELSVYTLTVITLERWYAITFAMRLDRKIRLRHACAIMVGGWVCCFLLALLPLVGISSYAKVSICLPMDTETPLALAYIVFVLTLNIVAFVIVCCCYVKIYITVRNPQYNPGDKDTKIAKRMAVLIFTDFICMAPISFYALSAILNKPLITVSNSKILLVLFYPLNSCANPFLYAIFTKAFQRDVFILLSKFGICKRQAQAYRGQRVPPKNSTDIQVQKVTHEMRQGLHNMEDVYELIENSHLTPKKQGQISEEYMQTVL

As to `CCNc1nc(Cl)nc(NCC)n1`, the Potency entry in [1], in [2], in [3], in test [4], in test [5] and in test [6] was “inactive” each time. In addition, the Potency result in test [7], in test [9], in test [11], in test [12], in [14] and in test [15] was “inactive” throughout. The Potency entry in test [16], in [17], in test [18] and in [19] was “inactive” in each case. The Potency in test [8] was 55.2 µM (active) and inactive. Besides, the molecule was called inactive in test [10]. Also, the activity change, positive = activation in [13] (at 42.5 µM (top of the series)) was -12% (inactive); in test [13] (at 92.4 µM (top of the series)) it was -3.33% (inactive) and -18.8% (inactive).

For the molecule `CC(=O)O`, the Potency entry in test [1], in test [4], in [8], in test [9], in [11] and in test [14] was “inactive” throughout. The Potency result in test [15], in test [16], in test [17], in test [18] and in test [19] was “inactive” in each case. For the same molecule, in test [10], the call was inactive.

For `O=C(O)C(Cl)Cl`, the Potency entry in test [1], in test [4], in test [7], in test [8], in test [9] and in [11] was “inactive” throughout. For the same molecule, the Potency result in test [14], in test [15], in test [16], in test [17], in [18] and in [19] was “inactive” throughout. The outcome in test [10] was inactive.

Regarding `C[N+](C)(C)Cc1ccccc1`, the Potency entry in [1], in test [4], in test [7], in test [8], in [9] and in [11] was “inactive” in each case. In addition, the Potency entry in test [14], in test [15], in test [16], in [17], in test [18] and in [19] was “inactive” each time. Further, the outcome in test [10] was inactive.

With `O=S(=O)(O)O`, the Potency result in test [1], in test [4], in test [8], in [9], in test [11] and in [14] was “inactive” each time. Moreover, the Potency entry in [15], in test [16], in test [17], in [18] and in [19] was “inactive” in each case. Moreover, in test [10], the outcome was inactive.

For the molecule `CCC[N+]1(C)CCCC1`, the Potency result in test [1], in [4], in test [8], in test [9], in test [11] and in test [14] was “inactive” each time. In addition, the Potency entry in test [15], in test [20], in test [17], in [18] and in [19] was “inactive” throughout. Besides, the result in test [10] was inactive. Moreover, the Potency result in test [16] is “inactive and 34.9 µM (active)”.

For `CCCCCCCCn1cc[n+](C)c1`, the Potency entry in test [4], in test [7], in [8], in test [9], in test [14] and in test [16] was “inactive” in each case. Further, the Potency result in test [19] is “inactive”. The molecule was called inactive in test [10]. The Potency in test [11] was 56.3 µM (active) and 80 µM (active) and 90.5 µM (active); in test [15], 3.86 µM (active) and 3.12 µM (active) and 3.93 µM (active); in [17] it was 19.4 µM (active) and 49.5 µM (active).

Take `O=C(O)CC(O)(CC(=O)O)C(=O)O`: the Potency entry in [1], in test [4], in test [8], in test [9], in [11] and in test [14] was “inactive” in each case. Moreover, the Potency result in [15], in [20], in test [16], in test [17], in test [18] and in test [19] was “inactive” throughout.

Values taken from PubChem BioAssay (Tox21).
